SMILES strings stand for the structures. “And” between values parts separate entries of the source, which are not always exact repeats. Equal values may be shown once. About 83,000 compounds went through this panel and 20% of them were active in at least one assay; those are over-represented in the sample as a whole.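 Compound tested at a single concentration for 48 hours in 96-well plates; a percent growth value below 10 was scored as active.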 The source made the active and inactive calls.

Test systems include HCT-15 colon; HT29 colon; SNB-75 CNS; SNB-19 CNS; U251 CNS; PC-3 prostate; SK-MEL-5 melanoma; UACC-62 melanoma; LOX IMVI melanoma; SK-MEL-28 melanoma; SK-MEL-2 melanoma; EKVX NSCLC; SN12C renal; UO-31 renal; TK-10 renal; ACHN renal; CAKI-1 renal; A498 renal; CCRF-CEM leukemia; HL-60(TB) leukemia.
Assay in all cases: NCI-60 one-dose screen, 48 h (100 = growth as untreated, 0 = no growth, -100 = all killed)
Holding throughout (conditions): 10 µM unless noted

With `CNC(=O)Oc1ccc(Cl)cc1SSc1cc(Cl)ccc1OC(=O)NC`, the growth is 72.7% (inactive) in the assay on HCT-15 colon; 106% (inactive) with HT29 colon; 86.8% (inactive) with SNB-75 CNS; 86.8% (inactive) in the assay with SNB-19 CNS; 52.7% (inactive) in the assay on U251 CNS; 73% (inactive) in the assay on PC-3 prostate. Also, the growth in the assay on SK-MEL-5 melanoma is 43.4% (inactive); in the assay on UACC-62 melanoma, 49.7% (inactive); with LOX IMVI melanoma it was 85.8% (inactive); with SK-MEL-28 melanoma, 82% (inactive); with SK-MEL-2 melanoma it was 77.5% (inactive); in the assay on EKVX NSCLC it was 109% (inactive). For the same molecule, the growth in the assay with SN12C renal is 70.9% (inactive); in the assay on UO-31 renal, 64.6% (inactive); in the assay with TK-10 renal, 123% (inactive); with ACHN renal it was 87.2% (inactive); in the assay on CAKI-1 renal it was 97.1% (inactive); in the assay on A498 renal it was 98% (inactive). Also, in the assay on CCRF-CEM leukemia, the growth is 50.7% (inactive).
Take `Cc1ccc(S(=O)(=O)n2cc([C@@]3(O)C[C@H](CSC#N)OC3=O)c3ccccc32)cc1`: the growth with HCT-15 colon is 70% (inactive); with HT29 colon it was 54.3% (inactive); in the assay on SNB-75 CNS it was 67.8% (inactive); in the assay on SNB-19 CNS, 97.5% (inactive); with U251 CNS, 40.9% (inactive); in the assay with PC-3 prostate, 78.5% (inactive). Moreover, the growth was 66.6% (inactive) with SK-MEL-5 melanoma; 76.3% (inactive) with UACC-62 melanoma; 49.4% (inactive) in the assay with LOX IMVI melanoma; 96.2% (inactive) with SK-MEL-28 melanoma; 61% (inactive) with SK-MEL-2 melanoma; 102% (inactive) in the assay on EKVX NSCLC. Further, the growth is 60.7% (inactive) in the assay with SN12C renal; 56.2% (inactive) in the assay on UO-31 renal; 64.2% (inactive) in the assay with TK-10 renal; 63% (inactive) in the assay on ACHN renal; 66.8% (inactive) with CAKI-1 renal; 97.1% (inactive) in the assay on A498 renal. Also, the growth with CCRF-CEM leukemia is 31.7% (inactive).
For the molecule `O=C(O)C(F)F`, the growth was 106% (inactive) in the assay on HCT-15 colon; 100% (inactive) with HT29 colon; 113% (inactive) in the assay on SNB-75 CNS; 111% (inactive) with SNB-19 CNS; 108% (inactive) with U251 CNS; 105% (inactive) with PC-3 prostate. Moreover, the growth in the assay on SK-MEL-5 melanoma is 99.7% (inactive); with UACC-62 melanoma, 102% (inactive); with LOX IMVI melanoma, 99% (inactive); in the assay on SK-MEL-28 melanoma, 116% (inactive); in the assay on SK-MEL-2 melanoma, 120% (inactive); with EKVX NSCLC it was 101% (inactive). Further, the growth with SN12C renal is 104% (inactive); in the assay with UO-31 renal, 94.9% (inactive); in the assay with TK-10 renal it was 97.7% (inactive); with ACHN renal, 116% (inactive); with CAKI-1 renal, 102% (inactive); with A498 renal, 84.4% (inactive). Moreover, the growth with CCRF-CEM leukemia is 110% (inactive).
Regarding `CC[CH2][Sn]([Cl])([Cl])[CH2]CC.Oc1ccccc1C=NCCN=Cc1ccccc1O`, the growth in the assay on HCT-15 colon is 59.8% (inactive) and 60.4% (inactive); in the assay with HT29 colon, 79.1% (inactive) and 58.3% (inactive); with SNB-75 CNS, 50.7% (inactive); with SNB-19 CNS, 79.2% (inactive) and 67.5% (inactive); with U251 CNS it was 26% (inactive) and -21.6% (active); in the assay with PC-3 prostate, 84.9% (inactive) and 70.9% (inactive). For the same molecule, the growth in the assay on SK-MEL-5 melanoma was 60.1% (inactive) and 50% (inactive); in the assay on UACC-62 melanoma, 39.8% (inactive) and 32.3% (inactive); in the assay with LOX IMVI melanoma, 17.4% (inactive) and -11.1% (active); with SK-MEL-28 melanoma, 48.3% (inactive) and 45.7% (inactive); in the assay with SK-MEL-2 melanoma it was 34.1% (inactive) and 13.1% (inactive); with EKVX NSCLC, 85.2% (inactive) and 75.2% (inactive). In addition, the growth in the assay with SN12C renal is 52.2% (inactive) and 58.8% (inactive); in the assay on UO-31 renal, 53.9% (inactive) and 32.8% (inactive); with TK-10 renal, 17.6% (inactive) and -44.9% (active); with ACHN renal, 47.8% (inactive) and 29.3% (inactive); in the assay on CAKI-1 renal, 50.4% (inactive) and 33.6% (inactive); with A498 renal, 7.69% (active) and -34% (active). The growth with CCRF-CEM leukemia is 2.05% (active) and 0.18% (active).
As to `CN1CCN(c2ccc(Cl)cc2)CC1`, the growth in the assay on HCT-15 colon is 20.1% (inactive); in the assay on HT29 colon, 26.4% (inactive); with SNB-75 CNS it was 111% (inactive); in the assay on SNB-19 CNS, 93.9% (inactive); with U251 CNS, 70.1% (inactive); with PC-3 prostate, 107% (inactive). Further, the growth with SK-MEL-5 melanoma is 101% (inactive); with UACC-62 melanoma it was 86.4% (inactive); in the assay on LOX IMVI melanoma it was 70.5% (inactive); with SK-MEL-28 melanoma, 99.1% (inactive); in the assay with SK-MEL-2 melanoma, 18.1% (inactive); in the assay on EKVX NSCLC, 107% (inactive). Also, the growth in the assay on SN12C renal is 90.7% (inactive); in the assay on UO-31 renal it was 86.1% (inactive); in the assay with TK-10 renal it was 102% (inactive); with ACHN renal, -11.9% (active); in the assay with CAKI-1 renal, 24.1% (inactive); with A498 renal, 97% (inactive). Also, the growth with CCRF-CEM leukemia was 87.3% (inactive).
Consider `N#CC(NC(=O)CCl)=C(Cl)Cl`, for which the growth is -21.1% (active) in the assay with HCT-15 colon; -49.2% (active) in the assay on HT29 colon; 66.6% (inactive) in the assay with SNB-75 CNS; 60.3% (inactive) with SNB-19 CNS; 9.19% (active) with U251 CNS; 37.7% (inactive) in the assay with PC-3 prostate. In addition, the growth in the assay on SK-MEL-5 melanoma is 25.4% (inactive); with UACC-62 melanoma, -5.68% (active); in the assay on LOX IMVI melanoma, -56.4% (active); in the assay with SK-MEL-28 melanoma, -39.9% (active); in the assay on SK-MEL-2 melanoma, 51.5% (inactive); in the assay with EKVX NSCLC it was -45.3% (active). In addition, the growth with SN12C renal was 29% (inactive); in the assay with UO-31 renal it was -40% (active); in the assay on TK-10 renal it was -13.1% (active); in the assay with ACHN renal, -88.7% (active); in the assay with CAKI-1 renal it was -99.4% (active); with A498 renal it was 63.4% (inactive). Further, the growth with HL-60(TB) leukemia was -58.3% (active); in the assay with CCRF-CEM leukemia, -21.9% (active).
On to `C=CC1CN2CCC1CC2C(O)c1ccnc2ccccc12` (stereo not given), for which the growth with HCT-15 colon is 116% (inactive); with HT29 colon, 115% (inactive); in the assay on SNB-75 CNS it was 124% (inactive); in the assay on SNB-19 CNS, 124% (inactive); in the assay with U251 CNS, 115% (inactive); in the assay on PC-3 prostate it was 55.8% (inactive). The growth with SK-MEL-5 melanoma is 104% (inactive); in the assay with UACC-62 melanoma, 113% (inactive); with LOX IMVI melanoma, 117% (inactive); in the assay with SK-MEL-28 melanoma, 133% (inactive); with SK-MEL-2 melanoma, -4.22% (active); with EKVX NSCLC it was 145% (inactive). Besides, the growth with SN12C renal is 109% (inactive); in the assay with UO-31 renal, 67% (inactive); with TK-10 renal it was 142% (inactive); in the assay on ACHN renal, 109% (inactive); in the assay with CAKI-1 renal, 144% (inactive); with A498 renal, 125% (inactive). Further, the figures for the growth in the assay with HL-60(TB) leukemia and in the assay on CCRF-CEM leukemia were 225% (inactive) and 304% (inactive), respectively.
